# Data from PubChem BioAssay (NCATS).
# Records with an inconclusive call do not appear. A call without a number means that no potency is given here. Active and inactive are the calls of the source. The call rests on the fitted dose curve; in most records, active means well fitted curve in the direction sought with a large enough effect; inconclusive means small, poorly fitted or top-dose-only effect, or another doubt; inactive means no such curve, though single readings can be large; an effect the other way counts as inactive or inconclusive.
# Assays:
# [1] = qHTS of pediatric cancer cell lines to identify multiple opportunities for drug repurposing: Primary screen for OHS-50 cells (AID 1347103); further: nearly all actives have a fitted effect of over 40% in size
# Summary of the method: (§1)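 Cells (500-1,000/well) rested 5 h, then received compounds for 48 h; metabolically active cells were measured by CellTiter-Glo luminescence. Final concentrations spanned up to 46 µM (MIPE, 11-point) or 0.59 nM-46 µM (NPC, 8-point) in primary screens, 11-point in follow-ups.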
# [2] = qHTS of pediatric cancer cell lines to identify multiple opportunities for drug repurposing: Primary screen for RD cells (AID 1347104); further: nearly all actives have a fitted effect of over 55% in size
# Summary of the method: (§2)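 Phenotypic viability qHTS, 48 h compound exposure, CellTiter-Glo luminescence read-out; multi-concentration dosing so that potency and efficacy derive directly from the primary screen's curves.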
# [3] = qHTS of pediatric cancer cell lines to identify multiple opportunities for drug repurposing: Primary screen for MG 63 (6-TG R) cells (AID 1347105); further: nearly all actives have a fitted effect of over 50% in size
# Summary of the method: as §2
# [4] = qHTS of pediatric cancer cell lines to identify multiple opportunities for drug repurposing: Primary screen for Rh30 cells (AID 1347107); further: nearly all actives have a fitted effect of over 75% in size
# Summary of the method: as §1
# [5] = qHTS of pediatric cancer cell lines to identify multiple opportunities for drug repurposing: Primary screen for Rh41 cells (AID 1347108); further: nearly all actives have a fitted effect of over 70% in size
# Summary of the method: as §2
# [6] = qHTS of pediatric cancer cell lines to identify multiple opportunities for drug repurposing: Primary screen for control Hh wild type fibroblast cells (AID 1347106); further: nearly all actives have a fitted effect of over 55% in size
# Summary of the method: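 Viability after 48 h compound treatment at 37C, 500-1,000 cells/well, read as ATP luminescence with CellTiter-Glo. Primary screens used 11-point (MIPE, 0.78 nM-46 µM) or 8-point (NPC, 0.59 nM-46 µM) final concentrations; follow-up screens used 11-point dilutions.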
# [7] = qHTS of pediatric cancer cell lines to identify multiple opportunities for drug repurposing: Confirmatory screen for NB1643 cells (AID 1347109); further: nearly all actives have a fitted effect of over 45% in size
# Summary of the method: as §1
# [8] = qHTS of pediatric cancer cell lines to identify multiple opportunities for drug repurposing: Confirmatory screen for SK-N-MC cells (AID 1347111);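 further: cells exposed to compound for 48 h before the readout; nearly all actives have a fitted effect of over 70% in size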
# Summary of the method: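 Seed 500-1,000 cells/well; rest 5 h at 37 degrees C. Pin-transfer compounds, 11-point titration. Incubate 48 h. Add CellTiter-Glo, 15 min RT, read luminescence.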
# [9] = qHTS of pediatric cancer cell lines to identify multiple opportunities for drug repurposing: Confirmatory screen for BT-12 cells (AID 1347112); further: nearly all actives have a fitted effect of over 55% in size
# Summary of the method: as §1
# [10] = qHTS of pediatric cancer cell lines to identify multiple opportunities for drug repurposing: Confirmatory screen for LAN-5 cells (AID 1347113); further: nearly all actives have a fitted effect of over 65% in size
# Summary of the method: as §1
# [11] = qHTS of pediatric cancer cell lines to identify multiple opportunities for drug repurposing: Confirmatory screen for NB-EBc1 cells (AID 1347115);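 further: cells exposed to compound for 48 h before the viability read; nearly all actives have a fitted effect of over 45% in size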
# Summary of the method: as §1
# [12] = qHTS of pediatric cancer cell lines to identify multiple opportunities for drug repurposing: Confirmatory screen for SJ-GBM2 cells (AID 1347116); further: nearly all actives have a fitted effect of over 60% in size
# Summary of the method: (§3)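 Viability measured as metabolically active cells via CellTiter-Glo luminescence following 48 hours of compound exposure, 11-point dilutions in confirmatory testing. 500-1,000 cells/well plated 5 hours before dosing; controls were DMSO and 2.3 µM bortezomib.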
# [13] = qHTS of pediatric cancer cell lines to identify multiple opportunities for drug repurposing: Confirmatory screen for BT-37 cells (AID 1347117); further: nearly all actives have a fitted effect of over 55% in size
# Summary of the method: as §1
# [14] = qHTS of pediatric cancer cell lines to identify multiple opportunities for drug repurposing: Confirmatory screen for TC32 cells (AID 1347118);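 further: cells exposed to compound for 48 h before the read; nearly all actives have a fitted effect of over 65% in size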
# Summary of the method: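 Luminescent CellTiter-Glo read-out of metabolically active TC32 cells after 48 h compound exposure. Primary: MIPE 11-point, 0.78 nM–46 µM; NPC 8-point, 0.59 nM–46 µM. Confirmatory: 11-point dilutions.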
# [15] = qHTS of pediatric cancer cell lines to identify multiple opportunities for drug repurposing: Confirmatory screen for MG 63 (6-TG R) cells (AID 1347119); further: nearly all actives have a fitted effect of over 55% in size
# Summary of the method: as §1
# [16] = qHTS of pediatric cancer cell lines to identify multiple opportunities for drug repurposing: Confirmatory screen for control Hh wild type fibroblast cells (AID 1347121); further: nearly all actives have a fitted effect of over 70% in size
# Summary of the method: as §1
# [17] = qHTS of pediatric cancer cell lines to identify multiple opportunities for drug repurposing: Confirmatory screen for Rh41 cells (AID 1347123); further: nearly all actives have a fitted effect of over 60% in size
# Summary of the method: as §1
# [18] = qHTS of pediatric cancer cell lines to identify multiple opportunities for drug repurposing: Confirmatory screen for RD cells (AID 1347124);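 further: cells exposed to compound for 48 h before viability readout; nearly all actives have a fitted effect of over 65% in size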
# Summary of the method: as §1
# [19] = qHTS of pediatric cancer cell lines to identify multiple opportunities for drug repurposing: Confirmatory screen for DAOY cells (AID 1347114); further: nearly all actives have a fitted effect of over 65% in size
# Summary of the method: as §3
# Potency means the concentration at half of the fitted maximal effect.
structure (smiles),measurement,setting,value
Nc1ncnc2ccccc12,Potency,[1],inactive
same,Potency,[2],inactive
same,Potency,[3],inactive
same,Potency,[4],inactive
same,Potency,[5],23.5 µM (active)
CCc1ccc(OCc2ccccc2C(=O)Nc2ccc3nc(C)cc(N)c3c2)cc1,Potency,[1],3.43 µM (active)
same,Potency,[2],5.9 µM (active)
same,Potency,[3],7.43 µM (active)
same,Potency,[6],9.35 µM (active)
same,Potency,[4],11.8 µM (active)
same,Potency,[5],9.35 µM (active)
same,Potency,[7],9.27 µM (active)
same,Potency,[8],0.827 µM (active)
same,Potency,[9],9.27 µM (active)
same,Potency,[10],7.37 µM (active)
same,Potency,[11],8.27 µM (active)
same,Potency,[12],11.7 µM (active)
same,Potency,[13],7.37 µM (active)
same,Potency,[14],1.17 µM (active)
same,Potency,[15],4.14 µM (active)
same,Potency,[16],9.27 µM (active)
same,Potency,[17],9.27 µM (active)
same,Potency,[18],8.27 µM (active)
Clc1ccc(C(c2ccc(Cl)cc2)n2cc[n+](CC(OCc3ccc(Cl)cc3Cl)c3ccc(Cl)cc3Cl)c2)cc1 (configuration not stated),Potency,[1],17.2 µM (active)
same,Potency,[2],33.2 µM (active)
same,Potency,[3],23.5 µM (active)
same,Potency,[4],18.7 µM (active)
same,Potency,[5],18.7 µM (active)
COc1ccc(-c2coc3cc(O)ccc3c2=O)cc1,Potency,[1],inactive
same,Potency,[2],inactive
same,Potency,[3],inactive
same,Potency,[6],inactive
same,Potency,[4],inactive
same,Potency,[5],inactive
COc1ccc2cccc(CCNC(C)=O)c2c1,Potency,[1],inactive
same,Potency,[2],inactive
same,Potency,[3],inactive
same,Potency,[6],inactive
same,Potency,[4],inactive
same,Potency,[5],inactive
NCCS,Potency,[1],inactive
same,Potency,[2],inactive
same,Potency,[3],inactive
same,Potency,[4],inactive
same,Potency,[5],inactive
CCn1cc(C(=O)O)c(=O)c2ccc(C)nc21,Potency,[1],inactive
same,Potency,[2],inactive
same,Potency,[3],inactive
same,Potency,[6],inactive
same,Potency,[4],inactive
same,Potency,[5],inactive
O=c1c(-c2ccc(O)cc2)coc2cc(O)ccc12,Potency,[1],inactive
same,Potency,[2],inactive
same,Potency,[3],inactive
same,Potency,[6],inactive
same,Potency,[4],inactive
same,Potency,[5],inactive
CC1(C)Cc2c(sc(NC(=S)NC(=O)c3ccccc3)c2C(=O)O)CO1,Potency,[1],inactive
same,Potency,[2],33.2 µM (active)
same,Potency,[3],inactive
same,Potency,[4],inactive
same,Potency,[5],inactive
O=c1[nH]cnc2c1ncn2[C@H]1CC[C@@H](CO)O1,Potency,[1],inactive
same,Potency,[2],inactive
same,Potency,[3],inactive
same,Potency,[6],inactive
same,Potency,[4],inactive
same,Potency,[5],inactive
same,Potency,[7],inactive
same,Potency,[9],inactive
same,Potency,[19],inactive
same,Potency,[11],inactive
same,Potency,[12],inactive
same,Potency,[13],inactive
same,Potency,[14],inactive
same,Potency,[15],inactive
same,Potency,[16],inactive
same,Potency,[17],inactive
same,Potency,[18],inactive
COc1ccc(-c2nc(N3CCOCC3)c3sc(CN(C)c4ncc(C(=O)NO)cn4)cc3n2)cn1,Potency,[1],0.0011 µM (active)
same,Potency,[2],0.0166 µM (active)
same,Potency,[3],0.0296 µM (active)
same,Potency,[6],inactive
same,Potency,[4],0.209 µM (active)
same,Potency,[5],0.0296 µM (active)
same,Potency,[7],0.928 µM (active)
same,Potency,[9],1.85 µM (active)
same,Potency,[10],0.465 µM (active)
same,Potency,[19],1.04 µM (active)
same,Potency,[15],0.928 µM (active)
same,Potency,[17],0.414 µM (active)
same,Potency,[18],2.33 µM (active)
COC(=O)[C@@H]1[C@H]2C[C@H]3c4[nH]c5ccccc5c4CCN3C[C@@H]2CC[C@@H]1O,Potency,[1],inactive
same,Potency,[2],inactive
same,Potency,[3],inactive
same,Potency,[6],inactive
same,Potency,[4],inactive
same,Potency,[5],inactive
CCCNC(=O)NS(=O)(=O)c1ccc(Cl)cc1,Potency,[1],inactive
same,Potency,[2],inactive
same,Potency,[3],inactive
same,Potency,[6],inactive
same,Potency,[4],inactive
same,Potency,[5],inactive
C[C@]12CC[C@@H]3c4ccc(O)cc4CC[C@H]3[C@H]1C[C@@H](O)[C@H]2O,Potency,[1],inactive
same,Potency,[2],inactive
same,Potency,[3],inactive
same,Potency,[6],inactive
same,Potency,[4],inactive
same,Potency,[5],inactive
Cc1[nH]c(C=C2C(=O)Nc3ccc(S(=O)(=O)Cc4c(Cl)cccc4Cl)cc32)c(C)c1C(=O)N1CCC[C@H]1CN1CCCC1,Potency,[1],30.6 µM (active)
same,Potency,[2],18.7 µM (active)
same,Potency,[3],23.5 µM (active)
same,Potency,[6],inactive
same,Potency,[5],18.7 µM (active)
same,Potency,[7],11.7 µM (active)
same,Potency,[8],9.27 µM (active)
same,Potency,[10],9.27 µM (active)
same,Potency,[11],inactive
same,Potency,[13],18.5 µM (active)
same,Potency,[14],11.7 µM (active)
same,Potency,[15],32.9 µM (active)
same,Potency,[16],32.9 µM (active)
CN(C)CCC(c1ccccc1)c1ccccn1 (configuration not stated),Potency,[1],inactive
same,Potency,[2],inactive
same,Potency,[3],inactive
same,Potency,[6],inactive
same,Potency,[4],inactive
same,Potency,[5],inactive
O=C1NC(=O)C(c2ccccc2)(c2ccccc2)N1,Potency,[1],inactive
same,Potency,[2],inactive
same,Potency,[3],inactive
same,Potency,[6],inactive
same,Potency,[4],inactive
same,Potency,[5],inactive
C=C1C(=O)OC(CCCCCCCC)C1C(=O)O (configuration not stated),Potency,[1],inactive
same,Potency,[2],inactive
same,Potency,[3],inactive
same,Potency,[6],inactive
same,Potency,[4],inactive
same,Potency,[5],inactive
O=C(Nc1c(Cl)cncc1Cl)c1ccc(OC(F)F)c(OCC2CC2)c1,Potency,[1],inactive
same,Potency,[2],inactive
same,Potency,[3],inactive
same,Potency,[6],inactive
same,Potency,[4],inactive
same,Potency,[5],inactive
